Experimental data taken from PubChem BioAssay.

These molecules were tested against PEG-3 (UniProt Q6IN02) (assay: inhibition of PEG-3 promoter-driven reporter – cell-based, HeLa, luciferase, CREF/GAPDH counter-screen panel, dose response (AID 624167)). Conditions: CREF/GAPDH counter-screens; HeLa PEG-Prom luciferase reporter, overnight, run 1, dose range 1, at 100 µM (top of the series) unless noted.
Chain of PEG-3 (Q6IN02 whole entry, looked up): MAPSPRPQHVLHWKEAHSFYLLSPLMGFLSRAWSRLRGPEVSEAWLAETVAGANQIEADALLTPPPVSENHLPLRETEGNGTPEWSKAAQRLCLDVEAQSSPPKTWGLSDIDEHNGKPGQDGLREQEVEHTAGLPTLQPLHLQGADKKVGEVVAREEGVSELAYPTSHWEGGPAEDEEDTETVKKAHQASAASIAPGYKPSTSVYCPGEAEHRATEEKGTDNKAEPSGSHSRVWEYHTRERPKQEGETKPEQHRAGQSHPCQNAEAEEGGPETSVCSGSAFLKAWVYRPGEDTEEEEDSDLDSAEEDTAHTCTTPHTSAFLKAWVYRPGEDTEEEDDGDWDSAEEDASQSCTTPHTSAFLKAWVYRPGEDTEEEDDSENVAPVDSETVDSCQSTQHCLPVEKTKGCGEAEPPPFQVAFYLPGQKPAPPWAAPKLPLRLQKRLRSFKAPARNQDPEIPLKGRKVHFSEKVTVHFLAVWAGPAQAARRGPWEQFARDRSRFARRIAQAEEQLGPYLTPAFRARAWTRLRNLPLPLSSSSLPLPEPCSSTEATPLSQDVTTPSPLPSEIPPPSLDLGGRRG
With `CC(C)n1nc(C(=O)Oc2cc(Cl)ccc2Cl)c2ccccc2c1=O` the inhibition was 98.6%.
`COc1cccc(N2CCN(CC(=O)Nc3ccccc3C(=O)NCc3ccccc3)CC2)c1` gave an inhibition of 56.8%.
`COc1ccccc1CN(C)C(=O)c1cc(-c2cc(OC)c(OC)c(OC)c2)nc2ccccc12` showed an inhibition of 83.8%.
With `O=S(=O)(N[C@H]1C[C@@H](NS(=O)(=O)OCC(Cl)(Cl)Cl)C2CCCCC21)OCC(Cl)(Cl)Cl` (stereo partly drawn) the inhibition was 99.2%.
Molecule `COc1ccc(-c2ccc3[nH]c4c(c3c2)CCN2C[C@@H]([C@H](C)O)[C@@H](N(C)C(=O)Nc3cc(Cl)cc(Cl)c3)C[C@@H]42)cc1` has an inhibition of 96.3%.
`O=C(Nc1ccc2oc(-c3ccncc3)nc2c1)c1ccc([N+](=O)[O-])o1` showed an inhibition of 99%.
In the case of `O=C1c2ccccc2C(=O)C12OC2c1ccc(Cl)cc1Cl` (stereo not drawn), the inhibition is reported as 99%.
Work on `COc1ccc(C2c3ccc4ccccc4c3Oc3ncn(CCO)c(=N)c32)cc1OC` (stereo not drawn) yielded an inhibition of 99.1%.
Molecule `O=C(Cc1csc(Nc2nc(=S)[nH]c3ccccc23)n1)NCc1ccccc1Cl` has an inhibition of -6.11%.
Work on `CN(C)CCNc1ncnc2c1ncn2[C@H]1CN(Cc2ccc(-c3ccccc3)cc2)C[C@@H](CO)O1` yielded an inhibition of 100%.
Molecule `COc1ccc(CC(N)c2csc(Nc3cccc(OC)n3)n2)cc1` (stereo not drawn) has an inhibition of 98.9%.
`CC1(C)CC(NCCN2CCN(C3=CC(=C(C#N)C#N)CC(C)(C)C3)CC2)=CC(=C(C#N)C#N)C1` gave an inhibition of 19.6%.
`COc1ccc(CCn2c(=N)c(C(=O)NC3CCCC3)cc3c(=O)n4cccc(C)c4nc32)cc1` was tested, and the inhibition was 44.4%.
With `Cc1cc(/C=c2/sc3nc4ccccc4n3c2=O)c(C)n1-c1ccccn1` the inhibition was 84.1%.
`CCCc1nc(SCC(=O)N2CCCc3ccccc32)c2c(=O)n(C)c(=O)n(C)c2n1` gave an inhibition of 99.2%.
For `COc1cc(NC(=O)Nc2nc(C(N)CCc3ccccc3)cs2)cc(OC)c1OC` (stereo not drawn), the inhibition was 99.2%.
In the case of `Oc1c(Cl)cc(Cl)c2cccnc12`, the inhibition is reported as 80.8%.
Molecule `CC(=O)Nc1ccc(S(=O)(=O)N(Cc2cccnc2)Cc2cc3ccccc3[nH]c2=O)cc1` has an inhibition of 11.2%.
In the case of `NC1=NC[C@H](Cc2ccccc2)N1CCc1cc(C(F)(F)F)cc(C(F)(F)F)c1`, the inhibition is reported as 101%.
In the case of `COCCn1c(C)cc(C(=O)CSc2nnc3ccccn23)c1C`, the inhibition is reported as 98.8%.
In the case of `c1cncc(-c2nc(NCC3COc4ccccc4O3)c3ccccc3n2)c1` (stereo not drawn), the inhibition is reported as 101%.
For `CN(C)CCCN(C(=O)c1ccc(S(=O)(=O)N(C)Cc2ccccc2)cc1)c1nc2cc3c(cc2s1)OCO3`, the inhibition was 100%.
`CCN(Cc1ccccc1)S(=O)(=O)c1ccc(C(=O)N(CCCN(C)C)c2nc3cc4c(cc3s2)OCCO4)cc1` gave an inhibition of 99.4%.

Each molecule was assayed against PEG-3 (UniProt Q6IN02) in the same assay as above. Conditions: CREF/GAPDH counter-screens; HeLa PEG-Prom luciferase reporter, overnight, run 2, dose range 1, at 100 µM (top of the series) unless noted.
Work on `O=C(c1cc(-c2cccs2)nn1-c1ccccc1)N1CCN(S(=O)(=O)c2ccccc2)CC1` yielded an inhibition of 27.8%.
Molecule `COc1cccc(-c2cnc3c(NC=O)cc(-c4cccc(C(=O)N(C)C)c4)cn23)c1` has an inhibition of 97.5%.
`O=[N+]([O-])c1ccc(-c2nc(Nc3cccc(O)c3)c3ccccc3n2)cc1` gave an inhibition of 101%.
`CCC(C)Sc1ccc(-c2nc3ccccn3c2NCc2ccccc2)cc1OC` (stereo not drawn) showed an inhibition of 89.4%.
Work on `CCn1c2ccccc2c2cc(NC(=O)C(C)OC(=O)c3ccc(NC(=O)CC#N)cc3)ccc21` (stereo not drawn) yielded an inhibition of 83.1%.
`CC(=O)c1ccc(Nc2cc(C)nc3ccc(C)cc23)cc1` gave an inhibition of 102%.
`CC(=O)c1c(NCCc2ccccc2)nc(=S)n(-c2ccccc2)c1C` was tested, and the inhibition was 99%.
`CCCCCCC=C1CCC(CN2CCCC2)C1=O` (stereo not drawn) gave an inhibition of 101%.
For `OC[C@@H]1[C@@H](c2ccc(Cl)cc2)C(c2cccc(Cl)c2)=NN1c1ccccc1`, the inhibition was 101%.
`Cc1ccc(S(=O)(=O)N(C)C)cc1NC(=O)c1cncc(Br)c1` showed an inhibition of 83.7%.
With `c1ccc(CCCNCCCn2cnc3c(OCc4ccccc4)ncnc32)cc1` the inhibition was 101%.
Work on `Cc1ccc2sc(N(CCCN(C)C)C(=O)c3ccc(S(=O)(=O)N(C)C4CCCCC4)cc3)nc2c1C` yielded an inhibition of 102%.
`CCOc1cc(CNCCO)cc(Br)c1OCc1ccccc1Cl` was tested, and the inhibition was 99.1%.
`CC1(C(=O)NCc2cccc3ccccc23)CCN1C(=O)Cc1ccc(-c2ccccc2)cc1` (stereo not drawn) showed an inhibition of 43.6%.
For `CN(C)CCNc1ccc(CO)c2oc3ccc(O)cc3c(=O)c12`, the inhibition was 101%.
For `CN(C)c1ccc(/C=N/NC(=O)c2nnn(-c3nonc3N)c2COc2ccc(F)cc2)cc1`, the inhibition was -13.2%.
Molecule `O=C(NC1CCCCC1)Sc1ccc(Cl)cc1` has an inhibition of 101%.
Work on `CC(C)n1nc(C(=O)Oc2cc(Cl)ccc2Cl)c2ccccc2c1=O` yielded an inhibition of 97.5%.
Work on `COc1cccc(N2CCN(CC(=O)Nc3ccccc3C(=O)NCc3ccccc3)CC2)c1` yielded an inhibition of 70.2%.
`COc1ccccc1CN(C)C(=O)c1cc(-c2cc(OC)c(OC)c(OC)c2)nc2ccccc12` showed an inhibition of 84.7%.
Work on `O=S(=O)(N[C@H]1C[C@@H](NS(=O)(=O)OCC(Cl)(Cl)Cl)C2CCCCC21)OCC(Cl)(Cl)Cl` (stereo partly drawn) yielded an inhibition of 101%.
`COc1ccc(-c2ccc3[nH]c4c(c3c2)CCN2C[C@@H]([C@H](C)O)[C@@H](N(C)C(=O)Nc3cc(Cl)cc(Cl)c3)C[C@@H]42)cc1` showed an inhibition of 96.5%.
For `O=C(Nc1ccc2oc(-c3ccncc3)nc2c1)c1ccc([N+](=O)[O-])o1`, the inhibition was 101%.
With `O=C1c2ccccc2C(=O)C12OC2c1ccc(Cl)cc1Cl` (stereo not drawn) the inhibition was 102%.
`COc1ccc(C2c3ccc4ccccc4c3Oc3ncn(CCO)c(=N)c32)cc1OC` (stereo not drawn) was tested, and the inhibition was 101%.
With `O=C(Cc1csc(Nc2nc(=S)[nH]c3ccccc23)n1)NCc1ccccc1Cl` the inhibition was -45.6%.
`CN(C)CCNc1ncnc2c1ncn2[C@H]1CN(Cc2ccc(-c3ccccc3)cc2)C[C@@H](CO)O1` was tested, and the inhibition was 101%.
`COc1ccc(CC(N)c2csc(Nc3cccc(OC)n3)n2)cc1` (stereo not drawn) was tested, and the inhibition was 100%.
With `CC1(C)CC(NCCN2CCN(C3=CC(=C(C#N)C#N)CC(C)(C)C3)CC2)=CC(=C(C#N)C#N)C1` the inhibition was 44%.
`COc1ccc(CCn2c(=N)c(C(=O)NC3CCCC3)cc3c(=O)n4cccc(C)c4nc32)cc1` was tested, and the inhibition was 47.1%.
With `Cc1cc(/C=c2/sc3nc4ccccc4n3c2=O)c(C)n1-c1ccccn1` the inhibition was 84.5%.
For `CCCc1nc(SCC(=O)N2CCCc3ccccc32)c2c(=O)n(C)c(=O)n(C)c2n1`, the inhibition was 96.2%.
For `COc1cc(NC(=O)Nc2nc(C(N)CCc3ccccc3)cs2)cc(OC)c1OC` (stereo not drawn), the inhibition was 97.7%.
`Oc1c(Cl)cc(Cl)c2cccnc12` was tested, and the inhibition was 80.6%.
`CC(=O)Nc1ccc(S(=O)(=O)N(Cc2cccnc2)Cc2cc3ccccc3[nH]c2=O)cc1` was tested, and the inhibition was -18.5%.
`NC1=NC[C@H](Cc2ccccc2)N1CCc1cc(C(F)(F)F)cc(C(F)(F)F)c1` showed an inhibition of 101%.
`COCCn1c(C)cc(C(=O)CSc2nnc3ccccn23)c1C` showed an inhibition of 94.2%.
For `c1cncc(-c2nc(NCC3COc4ccccc4O3)c3ccccc3n2)c1` (stereo not drawn), the inhibition was 99.8%.
In the case of `CN(C)CCCN(C(=O)c1ccc(S(=O)(=O)N(C)Cc2ccccc2)cc1)c1nc2cc3c(cc2s1)OCO3`, the inhibition is reported as 99.3%.
Work on `CCN(Cc1ccccc1)S(=O)(=O)c1ccc(C(=O)N(CCCN(C)C)c2nc3cc4c(cc3s2)OCCO4)cc1` yielded an inhibition of 101%.
